Measured values taken from PubChem BioAssay AID1825 (The Scripps Research Institute Molecular Screening Center, 2009).
Hit rate of the full screen: of about 290,000 compounds, about 2,300 (0.79%) were called active. Only a selection was taken, and actives are over-represented in it overall. Values without a mark were called inactive. Rule as the data show it: active = inhibition above about 22%; inactive = the rest.

Test: cytotoxicity in IEC-6 intestinal epithelial cells, primary screen, cytotoxicity control for KLF5 inhibitor project, cell-based, luminescence (AID 1825);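 also: 0% = plate median of test compound wells and 100% = cytotoxic reference compound wells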
Conditions: IEC-6 cytotoxicity, luminescence viability; at 5 µM; stronger effect = higher value

Compound | inhibition
Cc1nc2ccccc2c(=O)n1-c1ccc(Cl)cc1Cl | -4.8%
COc1ccc(-c2nn(CCC#N)cc2C(=O)Nc2ccc(C(C)=O)cc2)cc1 | -1.6%
CCOc1cccc(=NC2CCCCC2)c2c(C)[nH]c(C)c12 | -11.4%
O=c1c2ccccc2nc(/C=C/c2ccco2)n1-c1ccccc1O | -4.9%
COc1ccc(C(=O)CC2C(=O)N(C)C(=O)N(C)C2=O)cc1 | 2%
COc1cc2nc(N3CCN(C(=O)[C@@H]4CCCO4)CC3)nc(N)c2cc1OC | -0.7%
CC(=O)c1c(C)n(C(C)C)c2ccc(O)cc12 | 3.8%
CC1=CC(=Cc2sc3ccccc3[n+]2C)C=C(C)O1 | 25.9% (active)
COc1cccc(N2C(=O)NC(=O)/C(=C\c3ccc([N+](=O)[O-])s3)C2=O)c1 | -9.9%
CN(c1ccccc1)c1ccc([N+](=O)[O-])c2nonc12 | 13.2%
CN(C)CC1Oc2ccccc2OC1(O)c1ccccc1 (stereo not given) | 10.6%
CCCCCCCCCCCCn1ccc(=N)cc1 | 78.8% (active)
COc1ccc(N2C(=O)/C(=C/c3ccco3)C(=O)NC2=S)cc1 | -11.8%
CC(=O)Nc1ccc(C(=O)C(Cc2ccccc2)N(C)C)cc1 (stereo not given) | -0.8%
CCOP(=S)(OCC)C(O)CCCCCn1c(=O)c(F)cn(C2CCCO2)c1=O (stereo not given) | -1.2%
CCc1nc2ccccc2c(=O)n1-c1cccc(OC)c1 | -0.6%
COc1cc(Cn2c(N)c(C(=O)NCc3ccco3)c3nc4ccccc4nc32)cc(OC)c1OC | 7.4%
COc1ccc(-c2nn(CCC#N)cc2C(=O)O)cc1 | -8.6%
Cc1cc2ccccn2c1C(C[N+](=O)[O-])c1c(F)cccc1Cl (stereo not given) | 47.4% (active)
COc1cc(-n2c(=S)[nH]c3ccc(C)cc3c2=O)c(Cl)cc1Cl | 27.3% (active)
